Drawing on PubChem BioAssay AID1159506 (National Center for Advancing Translational Sciences (NCATS), 2015), this text covers seed-corrected z-score for 66 sequences.

Over roughly 59,000 sequences, the read-out has its median near -0.00055; the lowest 2% begin near -2. This is one part of a sample in which the lowest values are shown more often than they occur.

A short description of this experiment: Identification of proteins required for the processing of the EWS-FLI1 nascent transcript.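 Note: robust z of luciferase light less the median z of siRNAs with the same seed.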 Particulars: TC32 Ewing sarcoma NR0B1-luc vs CMV-luc (EWS-FLI1 target promoter against control promoter), 48 h; screened at 20 nM (by protocol). The gist of the method: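 Genome-wide siRNA screen (Ambion v4.1, three siRNAs per gene, 20 nM final, RNAiMax) in Ewing sarcoma TC32 cells carrying NR0B1-promoter or CMV-promoter luciferase; OneGlo luciferase read 48 h post-transfection. Data normalized, z-score-MAD transformed and seed-adjusted.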
With UUGCCUUCCAAGUUCUUUC against TNP2, the seed-corrected z-score is -0.491.

As to CUUCAUAGUGGUGUCCACG against MUC3B, the seed-corrected z-score was -0.292.

UUCUUUCUGAGUCUGGUUA against RPL35: the seed-corrected z-score was -3.01.

On to UUUAAGUCAAAUCUUGUCC against WTIP, for which the seed-corrected z-score stood at -0.633.

Turning to UUUCAUAGUAAUCGUAGAC against LOC728715, the seed-corrected z-score is 0.493.

UACGGGUGCAGUAGUGGUG against RGR had a seed-corrected z-score of -0.158.

Sequence UGAAUAUCAACAGUCCCUC against ZNF731P registered a seed-corrected z-score of 0.959.

With UUUUGGUCGUCGUUCUUCU against COMP, the seed-corrected z-score is -2.12.

For the sequence AGCAGUAUAAAACAGGAGC against TIPARP, the seed-corrected z-score was found to be 0.177.

AUAGCAAUCAUAUUCACGG against LIG4: the seed-corrected z-score was -0.537.

For the sequence UAUGCAUAAACGGUCUUCA against SH3BGR, the seed-corrected z-score was -0.25.

Regarding UACGAUAUCAGCAUUGCAG against CNOT6, the seed-corrected z-score is 0.29.

Regarding UACGUGCCGAGUCAUCAGU against DOK4, the seed-corrected z-score was -2.12.

Take AAUGAGUAAAAAGUGAAUU against HTN1: the seed-corrected z-score turned out to be -0.556.

The sequence UUCUUGUACUGCACCAUCU against PHLDA1 had a seed-corrected z-score of 2.51.

For the sequence UUGCUUAACUACUCUGUGC against C9orf106, the seed-corrected z-score was -11.2.

As for UGAGCUCUGAGAAUUGAGG against POM121, the seed-corrected z-score was 0.483.

On to UUGCUUUCCACAACGAGAU against CHL1-AS2, for which the seed-corrected z-score came to -0.29.

UUUUUAAUGCCUUAUAGUC against TTLL13P returned a seed-corrected z-score of 1.17.

Turning to UUAAACUUCACGUUGUCCU against RPL38, the seed-corrected z-score was -2.01.

For UCAGUUUUAGGAUAUAUAC against USP46-AS1, the seed-corrected z-score was 0.575.

As for UACUGGUCAAUCGCUGUUC against CEP192, the seed-corrected z-score is -0.996.

On to UCGCUUCCCAGAAUUGCUG against GPR65, for which the seed-corrected z-score was 1.15.

In turn, UUCUGGUAGAAGCAUUUCC against ZNF25 came in with a seed-corrected z-score of -1.93.

On to UGAAGUUAAUGGGCCCUGG against MYL12BP2, for which the seed-corrected z-score is 0.711.

For the sequence UCAGGAUCAAAAUCCAGUC against LTV1, the seed-corrected z-score was -2.94.

Regarding UUGAAGACCAGGUAUUCCC against AGBL4, the seed-corrected z-score was -0.596.

On to UACAGUACAAACAAGGCUG against CEBPA, for which the seed-corrected z-score is -0.377.

AAACCUAAAAAUGCACUCC against MAGEE1 displayed a seed-corrected z-score of 0.116.

For the sequence UCCGCGUAUAAAUAGGUGC against RSPH1, the seed-corrected z-score was determined as -0.487.

Turning to UUUGUUGGUAGCGAUGCAC against MYPN, the seed-corrected z-score was -2.09.

UACGUUUCUGAAGAAGGUG against FAM231D: the seed-corrected z-score worked out at 1.63.

In the case of UUUCGUUCUUACGAGAUCC against PKHD1L1, the seed-corrected z-score is 1.16.

As for UACAUUGUAGCAGAUGUUG against ACSS2, the seed-corrected z-score is -0.36.

Consider UUCUUCUACAGGCUUGAGG against SMNDC1, for which the seed-corrected z-score is -0.35.

In turn, UUCAGACUUGUUUUCACCC against POU1F1 displayed a seed-corrected z-score of -0.00706.

Sequence AAAGGUACUCUUGGGCAGG against EEF1G returned a seed-corrected z-score of -0.242.

As to AUGUUUUCGCUGGAGUUGG against SSBP4, the seed-corrected z-score was 0.9.

As for UCUUCUUUAGUCUUCCUGC against STMND1, the seed-corrected z-score is -1.04.

Consider AAUGAUCCCACAGAUAUCA against IKZF1, for which the seed-corrected z-score was 0.796.

With UUGACCAUCAAGUAUUAGC against WDR47, the seed-corrected z-score was -10.6.

Take UUUCUUAGGGAACCAGUUG against TAGLN2: the seed-corrected z-score was -0.282.

In turn, UUCCUUCUUAGGUUUCUUC against LRRC59 returned a seed-corrected z-score of 0.83.

UUCCUCAAAACUGCAGACU against LOC729451: the seed-corrected z-score was -0.00746.

As to UAGAGUUUCGGUUUAAAUG against RBBP5, the seed-corrected z-score was found to be 0.215.

UAUUAGUCCCGGACGAAUG against SCAF8 registered a seed-corrected z-score of -0.115.

With AGUACUACCAAAGAGAUGG against TBC1D23, the seed-corrected z-score was 0.0728.

Turning to UCACGAAGAGUUGCAACUG against ALB, the seed-corrected z-score is -3.99.

For the sequence UUUAUCGAAAGCAAAAUUG against MTPAP, the seed-corrected z-score is 0.577.

Take AGAGUUAAUUGGUAUGUCC against GIGYF1: the seed-corrected z-score is 0.0611.

Regarding UGAUGUUUCGCAGGCACCG against CRHR1, the seed-corrected z-score is 0.0226.

As to UCCUGCUUCAGUAAAUCUC against MRPL24, the seed-corrected z-score was -2.37.

For the sequence AUCGGUAGCAGUGAACAUG against LPP, the seed-corrected z-score amounted to -0.942.

In turn, UCUUCUCGAACAGAGGUCG against F2 registered a seed-corrected z-score of -0.0868.

Sequence UCCUCGAAAAUCUCAAAGC against MYO1B had a seed-corrected z-score of -0.441.

With UGAUAUAGGAGUUAGACUG against KRTAP2-2, the seed-corrected z-score was 0.0896.

For the sequence AUAGGAAGAACUCUGUUUG against SCHIP1, the seed-corrected z-score is -2.03.

Sequence UUAGGUGCACCAGUAAGAG against PEX2 displayed a seed-corrected z-score of -1.19.

Take UGUUCUUGUAUUUCGCUUG against ZBED9: the seed-corrected z-score amounted to -0.528.

Take UUUUCGAUCAUCACCACAC against YWHAQ: the seed-corrected z-score is -0.216.

For ACCUCUUCAACAUCUAACC against GEMIN4, the seed-corrected z-score was 0.118.

In the case of UCUUCGAAAGUGACCAGCA against INTS6, the seed-corrected z-score is -0.292.

Sequence UUCUUUUUGUCCAAACUCU against SLC25A25 yielded a seed-corrected z-score of -0.247.

With AAUCUUCGUAAGACUAUCC against C9orf50, the seed-corrected z-score was -2.07.

UGAGGACAAAGAAUCUUCC against MRPS18B: the seed-corrected z-score was 0.518.

UAUGUGAUUCUGGUGCUUG against LEMD1 gave a seed-corrected z-score of 0.794.
